pPAFAH FP inh: pPAFAH (human) enzyme inhibition. 330,000 tested, 1.5% active. inhibition, % at 3.39 µM. Q13093. recombinant pPAFAH, FP-rhodamine probe fluorescence polarization;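 active means inhibition above the mean inhibition across the screen plus 3 SD, cut at about 25% in these data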;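 further: inhibitors block binding of the rhodamine activity-based probe so polarization drops; 0% = enzyme with DMSO and 100% = wells lacking pPAFAH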
PAFAH2 inh: inhibitors of human PAFAH2; Q99487; inhibition, % at 3.39 µM; recombinant PAFAH2, FP-rhodamine activity probe, fluorescence polarization; 340,000 tested, 0.99% active;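 active means inhibition above the mean over all tested compounds plus 3 SD, cut at about 30% in these data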;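 further: inhibitors block probe labeling of enzyme so polarization drops; 0% = enzyme with DMSO and 100% = wells lacking PAFAH2 protein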
PAFAH1B2 FP inh: blocks human PAF acetylhydrolase 1b catalytic subunit 2. inhibition, % at 3.39 µM. 340,000 tested, 1.2% active. P68402. recombinant PAFAH1B2, FP-rhodamine activity probe, fluorescence polarization;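 active means inhibition above the mean of all tested compounds plus 3 SD, cut at about 24% in these data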;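 further: 0% = enzyme with DMSO and 100% = wells lacking PAFAH1B2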
Fam108B counter: Fam108B inhibition, counter-screen for RBBP9 inhibitors; recombinant Fam108B, FP-Rh probe fluorescence polarization; inhibition, % at 9.51 µM; 300,000 tested, 0.33% active; AID 1947;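 active means inhibition above the screen mean inhibition plus 3 SD, computed separately per campaign, cut at about 18% in these data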;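 further: inhibitors lower polarization as less probe binds the enzyme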
PME-1 inh: blocks human protein phosphatase methylesterase 1; inhibition, % at 5.9 µM; Q9Y570; recombinant PME-1, FP-Rh probe fluorescence polarization; 320,000 tested, 0.53% active; AID 2130;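 active means inhibition above the campaign mean of all compounds plus 3 SD, cut at about 26% in these data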;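 further: competitive labeling of PME-1 active site by serine hydrolase directed probe; 0% = PME-1 with DMSO and 100% = wells lacking PME-1 enzyme; inhibitors block probe labeling so polarization falls and inhibition rises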
Target sequence (Q9Y570 whole entry, looked up): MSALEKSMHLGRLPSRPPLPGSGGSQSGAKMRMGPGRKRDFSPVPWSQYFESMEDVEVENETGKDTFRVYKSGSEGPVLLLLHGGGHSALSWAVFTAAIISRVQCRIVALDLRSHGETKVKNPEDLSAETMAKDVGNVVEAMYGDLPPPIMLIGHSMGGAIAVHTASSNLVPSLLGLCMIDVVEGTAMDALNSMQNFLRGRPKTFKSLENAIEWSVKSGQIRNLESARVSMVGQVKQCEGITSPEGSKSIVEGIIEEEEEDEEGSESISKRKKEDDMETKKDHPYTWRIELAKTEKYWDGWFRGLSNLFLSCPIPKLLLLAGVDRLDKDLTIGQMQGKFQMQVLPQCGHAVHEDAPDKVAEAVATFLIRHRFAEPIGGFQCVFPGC
PAFAH1B3 FP inh: blocks human PAF acetylhydrolase 1B catalytic subunit 3; recombinant PAFAH1B3, FP-rhodamine probe, fluorescence polarization; inhibition, % at 3.39 µM; 340,000 tested, 0.28% active; AID 492972;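 active means inhibition above the screen-wide average of all tested compounds plus 3 SD, cut at about 25% in these data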;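 further: 0% = enzyme with DMSO only and 100% = wells lacking PAFAH1B3 protein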
* hit, by the source's call; / = no result shown. Rows were chosen to be rich in hits. Some 2.9% of all compounds tested hit in one or more screens of this group.

SMILES	pPAFAH FP inh	PAFAH2 inh	PAFAH1B2 FP inh	Fam108B counter	PME-1 inh	PAFAH1B3 FP inh
O=C(NN=C(Cc1ccccc1)Cc1ccccc1)C1CC1	8	4	-2	-1	3	4
CCCn1c(CN2CCN(C(=O)OCC)CC2)nc2cc(NC(C)=O)ccc21	-2	5	0	1	-5	4
O=C(CN1CCN(c2ccccc2)CC1)Nc1cccc([N+](=O)[O-])c1	-2	-4	-6	8	-3	16
Cc1c(C)c2ccc(OC(C)C(=O)N[C@@H](Cc3c[nH]c4ccccc34)C(=O)O)c(C)c2oc1=O (stereo not given in full)	-2	1	24*	5	2	3
CC1(c2ccc(Cl)cc2)NC(=S)N2C1NC(=S)N2c1ccccc1 (stereo not given)	-1	0	35*	-2	3	1
c1ccc(C2NCCNC2c2ccccc2)cc1 (stereo not given)	/	4	5	/	/	5
O=C1NC[C@@H](c2ccccc2)OC(=O)[C@@H](Cc2ccc(F)cc2)CC/C=C/C[C@H]1CC(=O)N(CCO)Cc1ccccc1	20	1	66*	/	/	10
Cc1ccccc1C1=C/C(=C(\SS/C(C(=O)c2ccc(OCC(=O)O)c(Cl)c2Cl)=C2\C=C(c3ccccc3C)SS2)C(=O)c2ccc(OCC(=O)O)c(Cl)c2Cl)SS1	/	34*	26*	/	/	25
CC(=O)NC(c1ccc(C)cc1)c1cc([N+](=O)[O-])c2cccnc2c1O (stereo not given)	28*	9	5	1	4	4
COc1ccc(/C=C2\CCCc3c2nc2ccccc2c3C(=O)O)cc1OC	7	/	/	1	-2	/
CC(C)c1ccc(N2C(=O)CC(Sc3ncn[nH]3)C2=O)cc1 (stereo not given)	3	-8	17	-3	-6	0
Cc1ccc(O)c(NC(=S)NC(=O)/C=C/c2ccco2)c1	25*	-5	2	12	15	7
Cc1ccc(C(=O)Nc2c3c(nn2C(C)(C)C)CS(=O)(=O)C3)cc1C	4	2	-1	0	-5	3
O=[N+]([O-])c1cccc(NN=Nc2ccccc2)c1	9	0	4	0	7	10
Cc1cc(=O)oc2c3c(cc(OCC(=O)NCC(=O)O)c12)OC(C)(C)CC3	16	12	5	4	3	3
CCC(=O)Nc1nc(C)c(-c2csc(Nc3cccc(O)c3)n2)s1	32*	13	10	16	30*	12
O=C(C1COc2ccccc2O1)N1CCN(c2ccc([N+](=O)[O-])cc2)CC1 (stereo not given)	3	-1	4	/	/	16
Cn1cc(C=C2C(=O)CC(C)(C)CC2=O)c2ccccc21	-2	23	3	4	-2	3
CNC(=O)NC(=O)C(C)OC(=O)c1ccc(Cl)c(S(=O)(=O)Nc2ccc(F)cc2)c1 (stereo not given)	29*	-4	-4	2	5	0
Cn1c2ccccc2c2cc(/C=N/NC(=O)c3ccc(N)cc3)ccc21	31*	-5	12	17	40*	12
Cc1noc(/C=C/N(C)C)c1S(=O)(=O)N1CCCC(C(=O)NCCC2=CCCCC2)C1 (stereo not given)	25*	-2	20	-2	1	2
COc1cccc(C(=O)Nc2cccc(C(=O)NC3=NN(c4c(Cl)cc(Cl)cc4Cl)C(=O)C3)c2)c1	30*	-12	5	4	1	22
CC(=O)CSc1ccc(-c2nc3cc(C)c(C)cc3[nH]2)cn1	7	0	8	-5	-21	3
CCN1C(=O)[C@@H]2[C@@H](c3ccc(SC4CCCCC4)cc3)N3CCC[C@@]3(C(=O)OC)[C@@H]2C1=O	29*	1	3	1	-7	14
Cn1c2ccccc2c2cc(/C=N/NC(=O)c3ccccc3F)ccc21	2	-5	-6	-1	5	4
SMILES	pPAFAH FP inh	PAFAH2 inh	PAFAH1B2 FP inh	Fam108B counter	PME-1 inh	PAFAH1B3 FP inh
CSc1ccccc1NC(=O)COC(=O)c1ccc(-n2nc(C)cc2C)cc1	25*	59*	5	/	/	7
Cc1ccc(N2CC(C(=O)N3CCCCCC3)CC2=O)cc1 (stereo not given)	-1	3	0	-1	4	10
COc1cc(C(=O)OCc2cccc(S(=O)(=O)N3CCOCC3)c2)ccc1OCC(C)C	19	4	-4	/	4	-1
COc1ccccc1-c1nnc2sc(COc3ccc(Cl)cc3)nn12	1	6	26*	1	-9	-3
CC1OC23CCCCC2C(C#N)(C(=N)O3)C1(C#N)C#N (stereo not given)	3	11	11	-4	-2	14
Cc1ccc(COc2ccc(/C=N/O)cc2)cc1	1	1	33*	-2	-5	1
COc1ccc(N2CCN(c3ncnc4c3[nH]c3ccccc34)CC2)cc1	17	4	-1	13	32*	3
CCC(C)(C)NC(=O)C1CCCN(S(=O)(=O)c2ccc3c(c2)CC(C)N3C(=O)C2CC2)C1 (stereo not given)	6	3	5	2	6	7
COc1ccc(CNC(=O)C(OC(=O)c2nsc(Cl)c2Cl)C(C)C)cc1 (stereo not given)	24	6	4	0	-4	13
